Assay outcomes (PubChem)
Sampled rows, rich in hits. Any-hit rate of the full collection: about 2.9%.
KLK7 zymogen act: activators of human kallikrein-7 zymogen. AID 652039. 0.9% of 370,000 active. P49862. purified proKLK7, EDANS-DABCYL substrate fluorescence; 100% is mature enzyme control, 0% vehicle. activation, % at 7 µM;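 active = activation above the mean of all tested compounds plus 3 SD, computed per campaign excluding outliers beyond control limits, cut at about 13% in these data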
PLCg1 inh: inhibitors of human phospholipase C gamma1. AID 720700. purified PLC-gamma1, fluorogenic substrate, fluorescence. 0.84% of 370,000 active. inhibition, % at 12.2 µM
ADAM10 inh: ADAM10 inhibition, QFRET primary screen; O14672; recombinant ADAM10, EDANS/DABCYL FRET peptide cleavage, 3 h; inhibition, % at 7 µM; 0.62% of 370,000 active; AID 720582;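 active = inhibition above a per-campaign cutoff equal to the mean of compounds falling between control-based bounds plus 3 SD, cut at about 20% in these data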;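 note: 0% = DMSO wells while the 100% control is not disclosed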
ADAM17 inh: ADAM17 inhibition, QFRET primary screen; inhibition, % at 6.95 µM; recombinant ADAM17, EDANS/DABCYL FRET peptide cleavage; 0.83% of 370,000 active;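 active = inhibition above the mean of compounds lying between control limits plus 3 SD, set per campaign, cut at about 8.5% in these data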;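 note: 0% = DMSO-only wells as the low control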
PLC-beta3 inh: PLC-beta3 (human) inhibition, primary screen. Q01970. Purified PLC-beta3, fluorogenic substrate, fluorescence. inhibition, % at 12.2 µM. 0.18% of 370,000 active; in the data active = inhibition above about 11%;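 note: 0% = median of compound wells on plate and 100% = full blocker control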
Target sequence (Q01970 whole entry, looked up): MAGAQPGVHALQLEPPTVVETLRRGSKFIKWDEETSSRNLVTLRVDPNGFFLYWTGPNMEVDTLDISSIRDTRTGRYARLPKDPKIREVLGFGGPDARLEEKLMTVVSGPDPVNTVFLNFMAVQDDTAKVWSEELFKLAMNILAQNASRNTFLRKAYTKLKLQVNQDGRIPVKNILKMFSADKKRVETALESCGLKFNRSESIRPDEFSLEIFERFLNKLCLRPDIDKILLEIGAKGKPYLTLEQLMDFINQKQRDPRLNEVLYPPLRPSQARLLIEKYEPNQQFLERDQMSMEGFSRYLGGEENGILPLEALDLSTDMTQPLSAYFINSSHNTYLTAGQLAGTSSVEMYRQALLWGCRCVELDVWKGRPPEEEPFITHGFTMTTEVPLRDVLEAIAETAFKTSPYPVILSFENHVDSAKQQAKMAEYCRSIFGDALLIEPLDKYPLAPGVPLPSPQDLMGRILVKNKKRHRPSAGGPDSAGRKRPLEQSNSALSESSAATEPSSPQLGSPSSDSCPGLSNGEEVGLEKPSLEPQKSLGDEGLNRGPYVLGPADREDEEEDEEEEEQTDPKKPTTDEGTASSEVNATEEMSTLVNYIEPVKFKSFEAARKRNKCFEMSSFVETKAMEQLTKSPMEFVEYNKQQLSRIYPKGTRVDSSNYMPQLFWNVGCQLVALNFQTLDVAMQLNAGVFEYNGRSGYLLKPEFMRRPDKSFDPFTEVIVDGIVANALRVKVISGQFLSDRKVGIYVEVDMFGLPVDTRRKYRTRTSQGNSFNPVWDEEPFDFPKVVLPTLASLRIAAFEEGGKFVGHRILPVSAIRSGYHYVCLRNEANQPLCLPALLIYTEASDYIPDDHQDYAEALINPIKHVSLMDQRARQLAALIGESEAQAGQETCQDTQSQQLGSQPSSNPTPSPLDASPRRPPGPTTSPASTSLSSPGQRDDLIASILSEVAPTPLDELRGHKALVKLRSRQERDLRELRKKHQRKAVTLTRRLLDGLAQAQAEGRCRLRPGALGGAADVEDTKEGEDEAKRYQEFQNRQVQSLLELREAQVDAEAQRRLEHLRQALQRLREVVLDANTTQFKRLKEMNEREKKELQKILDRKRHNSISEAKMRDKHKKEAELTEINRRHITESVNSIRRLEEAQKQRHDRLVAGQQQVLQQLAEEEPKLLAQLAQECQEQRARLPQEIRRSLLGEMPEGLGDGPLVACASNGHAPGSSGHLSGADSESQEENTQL
ADAM10 confirm: confirmation of inhibitors of human ADAM10. shares compounds with ADAM10 inh. ADAM10 QFRET peptide cleavage, EDANS fluorescence. inhibition, % at 6.95 µM. 1% of 2,100 active. AID 743208;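 active = inhibition above about 20% chosen separately for each screening run, limit read from the data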;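 note: 0% = DMSO wells and 100% = marimastat wells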
ADAM17 counter: ADAM17 inhibition, counter-screen for ADAM10 exosite hits; 0.5% of 2,100 active; ADAM17 QFRET peptide cleavage, EDANS fluorescence; inhibition, % at 6.95 µM; shares compounds with ADAM10 inh;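 active = mean triplicate inhibition above the solvent-only control wells' mean plus 3 SD, cut at about 12% in these data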;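 note: 0% = DMSO wells and 100% = marimastat wells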
ADAM10 ctr: counter-screen for ADAM17 exosite inhibitors: inhibitors of human ADAM10. shares compounds with ADAM17 inh. recombinant ADAM10, EDANS/DABCYL FRET peptide cleavage, 3 h. inhibition, % at 6.95 µM. 47% of 2,900 active. AID 743256;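 active = mean inhibition over the triplicate runs exceeds the activity threshold set in the earlier primary screen, cut at about 20% in these data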;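 note: 0% = DMSO wells and 100% = marimastat wells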
ADAM17 confirm: human ADAM17 inhibition, confirmation. recombinant ADAM17, EDANS/DABCYL QFRET peptide cleavage. shares compounds with ADAM17 inh. 65% of 2,900 active. inhibition, % at 6.95 µM;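 active = mean inhibition across replicates above the hit cutoff set in the primary screen, cut at about 8.5% in these data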;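 note: 0% = DMSO wells and 100% = marimastat wells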
PLCgamma1 ctr: PLC-gamma1 inhibition, counter-screen for PLC-beta3 hits | AID 743258 | shares compounds with PLCg1 inh | inhibition, % at 12.3 µM | purified PLC-gamma1, fluorogenic substrate, fluorescence | 3.1% of 3,300 active
PLCbeta3 conf: confirmation of human PLC-beta3 inhibitors | shares compounds with PLCg1 inh | purified PLC-beta3, fluorogenic substrate fluorescence | inhibition, % at 12.3 µM | 1% of 3,300 active; in the data active = inhibition above about 11%
* marks the source's active call; other numbers are inactive results; / = no result shown. Cut-off read from the data, not from the text of the source, unless noted: active = inhibition above about 9.5%; inactive = the rest.

SMILES	KLK7 zymogen act	PLCg1 inh	ADAM10 inh	ADAM17 inh	PLC-beta3 inh	ADAM10 confirm	ADAM17 counter	ADAM10 ctr	ADAM17 confirm	PLCgamma1 ctr	PLCbeta3 conf
COc1ccc(NC(=O)c2cc(-c3cc(Cl)ccc3OC)n[nH]2)c(OC)c1	0	12*	29*	13*	5	7	2	35*	18*	-8	-9
Cc1ccccc1NC(=S)NCCC(c1ccccc1)c1ccccc1	1	10*	37*	16*	2	7	3	8	7	0	-1
CC1CCCN(C(=O)C2CCN(S(=O)(=O)c3cccs3)CC2)C1 (stereo not drawn)	1	-2	-5	-6	-6	/	/	/	/	/	/
c1ccc(-c2nnc(N3CCCC3)nc2-c2ccccc2)cc1	-1	1	-5	-3	-7	/	/	/	/	/	/
CN1C(=O)c2cc(NC(=O)Nc3ccccc3F)ccc2OC[C@H]2O[C@@H](CC(=O)NCc3ccc(-c4ccccc4)cc3)CC[C@@H]21	0	12*	30*	-8	10	22*	5	/	/	13*	12*
Cc1cc(C)nc(N/N=C/c2ccccc2OCc2ccc([N+](=O)[O-])cc2)n1	0	13*	28*	1	9	2	1	/	/	0	1
CC(C)C[C@H](NC(=O)c1[nH]cnc1C(=O)Nc1ccc(CNC(=O)OC(C)(C)C)cc1)C(=O)OCc1ccccc1	0	2	5	-1	4	/	/	/	/	/	/
Cc1ccc(NC(=O)CN(C)C(=O)Cc2ccc(Cl)cc2Cl)cc1	0	11*	30*	6	0	1	0	/	/	-10	-6
Cc1cc(Cl)ccc1OC(C)C(=O)N1CCCN(C(=O)C(C)Oc2ccc(Cl)cc2C)CC1 (stereo not drawn)	1	10*	26*	15*	4	5	1	29*	18*	-5	-4
Cc1ccc(NC(=S)NC(=O)C2CCCCC2)c(Br)c1	1	16*	33*	15*	15*	3	1	11	9.3*	1	1
CCc1ccc(C2c3[nH]c4ccccc4c3CCN2C(=O)c2cc(C)nn2C)cc1 (stereo not drawn)	0	10*	23*	13*	2	7	3	16	10*	-5	-5
CC(C)C[C@H](NC(=O)c1nc[nH]c1C(=O)N1CCN(C(=O)OC(C)(C)C)CC1)C(=O)OCc1ccccc1	0	10*	25*	9.9*	5	2	1	27*	11*	3	4
CCN(CC)c1ccc(NC(=O)CSc2nc3ccccc3c(=O)n2-c2ccc(C)cc2)cc1	-1	12*	38*	5	9	13	6	/	/	-7	-4
COc1ccc(-c2ccc(CN3C(C(C)C)C(=O)N(Cc4cn(Cc5ccco5)nn4)CCS3(=O)=O)cc2)cc1 (stereo not drawn)	0	-2	9	7	-5	/	/	/	/	/	/
C[C@@]12C(=O)N(c3cccc(F)c3)C(=O)N1[C@@H]1c3ccccc3OC[C@@H]1[C@H]2c1ccccc1	0	10.0*	23*	11*	6	5	2	5	7	4	4
COc1ccc(C(=O)N2CCCC2)cc1S(=O)(=O)N1CCOCC1	1	0	-14	-5	0	/	/	/	/	/	/
